Where “and” joins values, the source holds several entries; their conditions need not be identical. Equal entries are not always repeated. Records with an inconclusive call do not appear. A structure can be active in one record and inactive in another. Calls of active or inactive are those of the source. Unless noted, calls follow the shape of the dose curve; as a rule, active = well fitted curve in the direction sought with a large enough effect in the repeat runs; inconclusive = weak or mixed curves; inactive = no such curve, though single readings can be large; an effect the other way counts as inactive or inconclusive.
What was measured:
[1] = target: Estrogen receptor beta (Homo sapiens) (UniProt Q92731); experiment: qHTS assay to identify small molecule antagonists of the estrogen receptor beta (ER-beta) signaling pathway (AID 1259378; active = well fitted inhibition curve with a large enough effect in the signal ratio in the repeat runs, not every such curve was filed as active; the % refers to the signal ratio; also: potency is read from the fitted curve at half-maximal effect)
Estrogen receptor beta (Homo sapiens), sequence (Q92731 whole entry, looked up): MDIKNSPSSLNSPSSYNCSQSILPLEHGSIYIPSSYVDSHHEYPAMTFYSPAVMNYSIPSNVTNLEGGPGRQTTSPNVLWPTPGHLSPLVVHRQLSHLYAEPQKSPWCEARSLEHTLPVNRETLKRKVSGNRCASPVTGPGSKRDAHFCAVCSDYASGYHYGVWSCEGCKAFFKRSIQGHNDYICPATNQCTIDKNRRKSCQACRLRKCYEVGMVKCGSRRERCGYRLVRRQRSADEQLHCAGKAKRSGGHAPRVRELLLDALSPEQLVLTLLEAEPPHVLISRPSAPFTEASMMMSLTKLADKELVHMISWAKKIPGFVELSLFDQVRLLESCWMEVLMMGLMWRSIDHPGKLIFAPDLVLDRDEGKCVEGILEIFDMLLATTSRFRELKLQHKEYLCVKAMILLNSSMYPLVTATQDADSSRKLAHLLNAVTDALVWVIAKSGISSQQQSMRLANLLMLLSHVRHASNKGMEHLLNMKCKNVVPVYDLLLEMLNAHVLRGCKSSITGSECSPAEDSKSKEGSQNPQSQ
In short: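 ER-beta-UAS-bla HEK293T cells in 2% charcoal-stripped FBS medium treated with compound plus 1nM final 17-beta-estradiol for 16 hr at 37C. Beta-lactamase reporter read by FRET substrate fluorescence after 2 hours at room temperature.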

[2] = qHTS assay to identify small molecule agonists of the androgen receptor (AR) signaling pathway in the presence of an antagonist - cell viability counter screen (AID 1259379);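 also: MDA-kb2 human breast cancer cells carrying an MMTV luciferase reporter; series mostly up to about 92 µM; nearly all actives have a fitted effect of over 25% in size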
In short: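 Cytotoxicity is assessed by CellTiter-Fluor in MDA-kb2 cells carrying an MMTV-driven luciferase reporter. Cells receive 3.0uM nilutamide plus compounds at 15 concentrations and incubate 16 hr at 37C without CO2 before fluorescence reading.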

[3] = qHTS assay to identify small molecule agonists of the estrogen receptor beta (ER-beta) signaling pathway - cell viability counter screen (AID 1259380); also: nearly all actives have a fitted effect of over 30% in size; also: potency is read from the fitted curve at half-maximal effect
In short: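 Cytotoxicity is measured in parallel with the reporter screen: after 16 hr compound exposure at 37C and a 2 hr LiveBLAzer step, CellTiter-Glo is added to the same ER-beta-UAS-bla HEK293T wells and luminescence read after 30 min.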

[4] = qHTS assay to identify small molecule antagonists of the estrogen receptor beta (ER-beta) signaling pathway - cell viability counter screen (AID 1259382); also: series mostly up to about 92 µM; nearly all actives have a fitted effect of over 55% in size
In short: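 Cytotoxicity counter screen multiplexed with the beta-lactamase antagonist assay: GripTite HEK293T ER-beta-bla cells were treated 16 hr with test chemicals in the presence of 1nM 17-beta-estradiol, and viability was measured by CellTiter-Glo.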

[5] = target: Estrogen receptor (Homo sapiens) (UniProt P03372); experiment: qHTS assay to identify small molecule agonists of the estrogen receptor alpha (ER-alpha) signaling pathway in the presence of an antagonist (AID 1259383; calls by dose curve; also: top concentration of the series differs between compounds; nearly all actives have a fitted effect of over 15% in size)
Estrogen receptor (Homo sapiens), sequence (P03372 whole entry, looked up): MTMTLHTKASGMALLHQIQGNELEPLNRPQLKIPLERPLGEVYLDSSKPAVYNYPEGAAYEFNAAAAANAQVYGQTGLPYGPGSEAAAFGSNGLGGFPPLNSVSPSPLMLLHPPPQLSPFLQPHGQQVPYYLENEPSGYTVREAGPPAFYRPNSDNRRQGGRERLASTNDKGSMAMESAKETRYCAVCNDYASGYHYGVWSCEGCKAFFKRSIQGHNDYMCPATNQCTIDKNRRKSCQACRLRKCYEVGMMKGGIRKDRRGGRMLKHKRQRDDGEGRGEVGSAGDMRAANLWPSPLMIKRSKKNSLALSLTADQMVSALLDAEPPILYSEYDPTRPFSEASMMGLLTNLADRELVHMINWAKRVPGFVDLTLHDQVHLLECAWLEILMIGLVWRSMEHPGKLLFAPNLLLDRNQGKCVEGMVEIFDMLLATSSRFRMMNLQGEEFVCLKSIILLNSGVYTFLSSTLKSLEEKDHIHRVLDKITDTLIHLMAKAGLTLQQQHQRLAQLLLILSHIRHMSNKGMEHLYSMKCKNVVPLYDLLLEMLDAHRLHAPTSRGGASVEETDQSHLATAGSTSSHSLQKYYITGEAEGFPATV
In short: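 Agonist-mode confirmation in the presence of the ER antagonist ICI-182,780 at 10.0nM final. Breast-derived VM7Luc4E2 reporter cells were exposed to compounds for 22hr, and ERE-driven luciferase was quantified by luminescence.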

[6] = qHTS assay to identify small molecule agonists or antagonists of the thyroid stimulating hormone receptor (TSHR) signaling pathway - wild type cell line counter screen (AID 1259384; calls by dose curve)
In short: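 Wild-type Hek293 cells, 800/well, 18 h at 37C, then compound with Ro20-1724 for 30 min RT. cAMP by HTRF (cAMP-d2/anti-cAMP cryptate), 1 h RT, fluorescence read. 15 concentrations, triplicates.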

[7] = qHTS assay to identify small molecule agonists of the estrogen receptor alpha (ER-alpha) signaling pathway in the presence of an antagonist - cell viability counter screen (AID 1259386);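 also: series mostly up to about 92 µM; cells exposed to compounds for 22 h at 37 °C before the viability read; nearly all actives have a fitted effect of over 30% in size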
In short: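 Cytotoxicity was measured in parallel with the ERE-luciferase agonist screen, in the same wells. The cells were VM7Luc4E2, which endogenously express ER-alpha, and treatment was with compounds plus 10.0nM ICI-182,780 for 22hr.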

[8] = target: Progesterone receptor (Homo sapiens) (UniProt P06401); experiment: qHTS assay to identify small molecule agonists of the progesterone receptor (PR) signaling pathway (AID 1346784; calls by dose curve; also: nearly all actives have a fitted effect of over 30% in size)
Progesterone receptor (Homo sapiens), sequence (P06401 whole entry, looked up): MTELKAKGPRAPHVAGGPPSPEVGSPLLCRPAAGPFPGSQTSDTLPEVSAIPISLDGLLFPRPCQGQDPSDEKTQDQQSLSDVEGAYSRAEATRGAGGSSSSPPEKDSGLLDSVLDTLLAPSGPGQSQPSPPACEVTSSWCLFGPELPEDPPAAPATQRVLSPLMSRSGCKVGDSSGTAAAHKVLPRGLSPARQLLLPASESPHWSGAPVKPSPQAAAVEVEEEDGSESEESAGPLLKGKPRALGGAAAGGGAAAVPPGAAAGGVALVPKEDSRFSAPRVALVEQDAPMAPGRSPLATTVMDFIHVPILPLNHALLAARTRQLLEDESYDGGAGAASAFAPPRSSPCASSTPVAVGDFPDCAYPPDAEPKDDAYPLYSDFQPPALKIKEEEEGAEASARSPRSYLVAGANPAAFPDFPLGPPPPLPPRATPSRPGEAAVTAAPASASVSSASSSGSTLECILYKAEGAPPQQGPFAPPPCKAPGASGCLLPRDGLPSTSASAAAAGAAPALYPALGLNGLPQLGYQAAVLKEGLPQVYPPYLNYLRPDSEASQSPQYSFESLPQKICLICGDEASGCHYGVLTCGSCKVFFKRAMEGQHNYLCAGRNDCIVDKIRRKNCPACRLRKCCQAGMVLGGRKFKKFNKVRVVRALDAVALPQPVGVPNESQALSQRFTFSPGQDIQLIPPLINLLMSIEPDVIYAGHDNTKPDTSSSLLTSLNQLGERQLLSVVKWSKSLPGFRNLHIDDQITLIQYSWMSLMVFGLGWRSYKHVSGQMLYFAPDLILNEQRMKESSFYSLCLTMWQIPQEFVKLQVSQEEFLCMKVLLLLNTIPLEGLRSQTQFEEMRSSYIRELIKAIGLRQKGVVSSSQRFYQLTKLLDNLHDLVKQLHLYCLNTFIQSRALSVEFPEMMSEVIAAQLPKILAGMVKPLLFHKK
In short: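 Seed PR-UAS-bla HEK 293T cells (2% charcoal-stripped FBS), incubate 6 hr at 37C; add compounds in DMSO, 16 hr at 37C; add LiveBLAzer B/G substrate, 2 hr RT; read fluorescence intensity.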

[9] = target: Progesterone receptor (Homo sapiens) (UniProt P06401); experiment: qHTS assay to identify small molecule antagonists of the progesterone receptor (PR) signaling pathway (AID 1346795; active = well fitted inhibition curve with a large enough effect in the signal ratio in the repeat runs, not every such curve was filed as active; the % refers to the signal ratio; also: potency is read from the fitted curve at half-maximal effect)
In short: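 Screening used a GripTite HEK293T line with PR-responsive UAS-beta-lactamase. Cells were challenged with compound in the presence of 1 nM R5020 final for 16 hr at 37C; B/G FRET substrate, 2 hr room temperature, fluorescence.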

[10] = qHTS assay to identify small molecule antagonists of the progesterone receptor (PR) signaling pathway - cell viability counter screen (AID 1346798); also: nearly all actives have a fitted effect of over 50% in size; also: potency is read from the fitted curve at half-maximal effect
In short: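 Measures cytotoxicity in parallel with the PR antagonist reporter read: HEK293T PR-UAS-bla cells get compound and R5020 for 16 hr, and remaining viable cells are quantified by CellTiter-Glo luminescence.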

[11] = qHTS assay to identify small molecule agonists of the progesterone receptor (PR) signaling pathway - cell viability counter screen (AID 1346799; calls by dose curve; also: nearly all actives have a fitted effect of over 45% in size; also: potency is read from the fitted curve at half-maximal effect)
In short: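 Using the same plates as the PR reporter screen, HEK293T PR-UAS-bla cells received compounds for 16 hr at 37C and were then lysed with CellTiter-Glo; luminescence was read 30 min later at room temperature.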

[12] = qHTS assay to identify small molecule antagonists of the TGF-beta/Smad signaling pathway - cell viability counter screen (AID 1346824); also: nearly all actives have a fitted effect of over 50% in size
In short: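 SBE-bla HEK 293T cells, incubated overnight, then compound plus 0.25 ng/mL TGF-beta1 (stock added) for 5 hr at 37 C. Viability was read in the same wells by CellTiter-Glo luminescence after 30 min at room temperature.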

[13] = qHTS assay to identify small molecule agonists of the TGF-beta/Smad signaling pathway - cell viability counter screen (AID 1346829); also: nearly all actives have a fitted effect of over 45% in size; also: potency is read from the fitted curve at half-maximal effect
In short: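 Tox21 qHTS format: SBE-bla HEK 293T cells treated with DMSO-dissolved compounds for 5 hr; CellTiter-Glo luminescence after 30 min at room temperature.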

[14] = qHTS assay to identify small molecule agonists of the TGF-beta/Smad signaling pathway (AID 1346859; active = well fitted activation curve with a large enough effect in the signal ratio in the repeat runs, not every such curve was filed as active; the % refers to the signal ratio; also: series mostly up to about 77 µM)
In short: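 Beta-lactamase reporter activity downstream of Smad binding elements was measured in stably transfected HEK 293T cells; compounds were incubated for 5 hr, substrate for 2 hr at room temperature.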

[15] = target: Thyrotropin-releasing hormone receptor (Homo sapiens) (UniProt P34981); experiment: qHTS assay to identify small molecule antagonists of the thyrotropin-releasing hormone receptor (TRHR) signaling pathway (AID 1346877; active = well fitted inhibition curve with a large enough effect in the repeat runs, not every such curve was filed as active; also: series mostly up to about 51 µM)
Thyrotropin-releasing hormone receptor (Homo sapiens), sequence (P34981 whole entry, looked up): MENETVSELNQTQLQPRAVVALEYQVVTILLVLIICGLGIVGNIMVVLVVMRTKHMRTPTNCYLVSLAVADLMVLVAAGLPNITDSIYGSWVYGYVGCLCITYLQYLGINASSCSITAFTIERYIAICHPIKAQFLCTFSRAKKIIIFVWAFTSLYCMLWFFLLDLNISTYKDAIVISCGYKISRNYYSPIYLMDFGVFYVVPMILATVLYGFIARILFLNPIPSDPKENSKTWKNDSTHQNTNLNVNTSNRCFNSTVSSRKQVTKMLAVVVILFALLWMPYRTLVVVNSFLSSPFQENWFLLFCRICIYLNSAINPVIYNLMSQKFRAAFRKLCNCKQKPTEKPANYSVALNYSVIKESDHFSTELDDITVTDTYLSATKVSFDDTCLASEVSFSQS
In short: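 Antagonism is measured as suppression of the calcium response to 1 nM TRH in TRHR-HEK293 cells that have been dye-loaded for 2 h at 37 °C after overnight plating. Each compound is tested at 15 concentrations in triplicate.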

[16] = target: Thyrotropin-releasing hormone receptor (Homo sapiens) (UniProt P34981); experiment: qHTS assay to identify small molecule agonists of the thyrotropin-releasing hormone receptor (TRHR) signaling pathway (AID 1346891; calls by dose curve;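 also: HEK293 cells expressing TRHR with calcium dye readout; series mostly up to about 58 µM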)
In short: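 Overnight-plated (18 h, 37 °C, 5% CO2) TRHR-Hek293 cells; 2 h calcium dye at 37 °C; compound in DMSO; 3-min kinetic fluorescence read.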

[17] = Human pregnane X receptor (PXR) small molecule agonists, qHTS cell viability counter screen (AID 1346977); also: nearly all actives have a fitted effect of over 50% in size; also: potency is read from the fitted curve at half-maximal effect
In short: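 After a 5hr pre-incubation, PXR-Luc HepG2 cells received compounds plus positive control in DMSO and were kept 24hr at 37C. Cell viability was quantified by fluorescence from CellTiter-Fluor added for the final hour.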

[18] = Caspase-3/7 induction in HepG2 cells by small molecules, qHTS assay (AID 1346978); also: nearly all actives have a fitted effect of over 15% in size
In short: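 Wild-type HepG2 cells, 2,000/well, settled 5 hr at 37 C and 5% CO2, then compound-treated for 17 hr; caspase-3/7 activity read by luminescent Caspase-Glo 3/7 after 30 min at room temperature.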

[19] = target: Androgen receptor (Homo sapiens) (UniProt P10275); experiment: qHTS assay to identify small molecule agonists of the androgen receptor (AR) signaling pathway in the presence of an antagonist (AID 1259381; calls by dose curve; also: nearly all actives have a fitted effect of over 15% in size)
Androgen receptor (Homo sapiens), sequence (P10275 whole entry, looked up): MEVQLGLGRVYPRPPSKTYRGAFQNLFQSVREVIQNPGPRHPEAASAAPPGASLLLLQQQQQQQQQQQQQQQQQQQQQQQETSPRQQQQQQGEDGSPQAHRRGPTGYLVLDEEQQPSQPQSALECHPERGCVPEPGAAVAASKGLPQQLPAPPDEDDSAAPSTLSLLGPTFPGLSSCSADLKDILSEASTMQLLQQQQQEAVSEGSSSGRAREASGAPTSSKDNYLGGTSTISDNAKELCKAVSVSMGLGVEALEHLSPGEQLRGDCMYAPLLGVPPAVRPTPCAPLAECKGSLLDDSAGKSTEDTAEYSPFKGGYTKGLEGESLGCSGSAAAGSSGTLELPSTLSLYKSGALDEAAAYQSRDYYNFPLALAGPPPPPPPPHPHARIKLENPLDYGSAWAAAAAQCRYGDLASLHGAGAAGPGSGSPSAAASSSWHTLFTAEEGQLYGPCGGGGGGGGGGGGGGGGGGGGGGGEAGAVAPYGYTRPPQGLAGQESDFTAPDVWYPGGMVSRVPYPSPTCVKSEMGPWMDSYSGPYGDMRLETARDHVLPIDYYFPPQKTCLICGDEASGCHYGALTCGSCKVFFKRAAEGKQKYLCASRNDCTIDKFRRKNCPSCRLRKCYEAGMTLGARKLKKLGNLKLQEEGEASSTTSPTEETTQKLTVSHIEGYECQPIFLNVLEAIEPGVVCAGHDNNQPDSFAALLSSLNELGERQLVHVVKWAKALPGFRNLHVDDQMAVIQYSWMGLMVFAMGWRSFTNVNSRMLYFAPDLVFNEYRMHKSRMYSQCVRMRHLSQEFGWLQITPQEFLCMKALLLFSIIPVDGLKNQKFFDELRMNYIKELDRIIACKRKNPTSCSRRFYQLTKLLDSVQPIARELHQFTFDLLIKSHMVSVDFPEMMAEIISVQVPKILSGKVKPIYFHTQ
In short: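 Agonist-mode confirmation screen: human MDA-kb2 cells stably expressing luciferase under an MMTV promoter bearing AR and GR response elements, co-treated with 3.0uM nilutamide (final). Luminescence measured after 16hr compound incubation.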

[20] = target: Thyrotropin receptor (Homo sapiens) (UniProt P16473); experiment: qHTS assay to identify small molecule antagonists of the thyroid stimulating hormone receptor (TSHR) signaling pathway (AID 1259385; calls by dose curve; also: nearly all actives have a fitted effect of over 20% in size)
Thyrotropin receptor (Homo sapiens), sequence (P16473 whole entry, looked up): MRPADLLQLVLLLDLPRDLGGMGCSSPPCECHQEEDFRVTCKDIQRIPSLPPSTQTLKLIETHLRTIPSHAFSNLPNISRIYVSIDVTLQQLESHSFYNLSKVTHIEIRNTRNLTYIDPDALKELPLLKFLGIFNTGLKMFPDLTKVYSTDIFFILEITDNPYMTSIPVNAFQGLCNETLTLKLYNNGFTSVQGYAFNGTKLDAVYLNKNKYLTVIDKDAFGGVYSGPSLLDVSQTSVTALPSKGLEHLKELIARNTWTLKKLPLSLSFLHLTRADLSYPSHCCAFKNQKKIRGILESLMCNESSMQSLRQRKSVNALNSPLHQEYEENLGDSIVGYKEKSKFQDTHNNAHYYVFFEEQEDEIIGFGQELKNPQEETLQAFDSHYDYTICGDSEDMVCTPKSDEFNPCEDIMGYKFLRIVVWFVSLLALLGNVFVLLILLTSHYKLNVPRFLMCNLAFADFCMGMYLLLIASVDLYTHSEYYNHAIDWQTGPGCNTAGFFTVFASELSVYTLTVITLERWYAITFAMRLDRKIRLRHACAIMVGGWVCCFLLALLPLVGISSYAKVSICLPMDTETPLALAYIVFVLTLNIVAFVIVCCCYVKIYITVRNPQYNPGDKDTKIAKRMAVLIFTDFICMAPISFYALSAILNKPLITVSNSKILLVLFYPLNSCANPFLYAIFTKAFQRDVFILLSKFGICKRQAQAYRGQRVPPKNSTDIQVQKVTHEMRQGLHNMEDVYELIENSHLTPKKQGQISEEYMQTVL
In short: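 TSHR-HEK293 cells (800/well) plated 18 h, then compounds with Ro20-1724 and TSH at 1.5 ng/mL final, 30 min at room temperature. cAMP quantified by HTRF (cAMP-d2/anti-cAMP-cryptate, 1 h); 15 concentrations in triplicate.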

Measured: Potency

NNC(=O)c1ccccc1
not listed: [19] | [20]
inactive: all other assays above

Clc1ccc(C(c2ccc(Cl)cc2)C(Cl)(Cl)Cl)cc1
55.3 µM (active) and inactive: [13]
active: [1] 13.7 µM and 7.5 µM | [3] 61.6 µM and 54.5 µM | [9] 7.7 µM and 5.96 µM
not listed: [5] | [8] | [11] | [14] | [19] | [20]
inactive: all other assays above

CC(O)C#N (centres undefined)
not listed: [6] | [14]
inactive: all other assays above

Cc1cc(C(F)(C(F)(F)F)C(F)(F)F)ccc1NC(=O)c1cccc(I)c1C(=O)NC(C)(C)CS(C)(=O)=O
active: [3] 19.4 µM
not listed: [4] | [8] | [9] | [12] | [14] | [18] | [19]
inactive: all other assays above

CCc1ccccc1C
not listed: [3] | [10] | [15] | [16] | [19]
inactive: all other assays above

c1ccc2c(c1)OCC(C1=NCCN1)O2 (centres undefined)
active: [1] 11.9 µM | [9] 21.1 µM | [17] 26.6 µM
not listed: [3] | [10] | [18] | [19]
inactive: all other assays above

CC(C)CC(C)N (centres undefined)
not listed: [18] | [19]
inactive: all other assays above

Cc1ccc(OP(=O)(Oc2ccccc2)Oc2ccccc2)cc1
active: [1] 24.7 µM | [9] 15.6 µM
not listed: [3] | [4] | [14]
inactive: all other assays above

NC(=O)c1ccc(N)nc1
active: [3] 48.6 µM | [10] 17.2 µM | [11] 21.7 µM
not listed: [4] | [6] | [8] | [12] | [20]
inactive: all other assays above

CCOP(=S)(OCC)SCS(=O)(=O)CC
not listed: [12] | [19]
inactive: all other assays above

ClCCN1CCOCC1
not listed: [10] | [14] | [19]
inactive: all other assays above

Cc1cc(Cl)ccc1O[C@H](C)C(=O)O
inactive: [1] | [2] | [3] | [5] | [7] | [9] | [10] | [12] | [13] | [17] | [18]

CC(C)[C@H](C(=O)OC(C#N)c1cccc(Oc2ccccc2)c1)c1ccc(OC(F)F)cc1 (some centres undefined)
not listed: [5] | [6] | [8] | [9] | [10] | [11] | [19]
inactive: all other assays above

N#CNC#N
not listed: [5] | [6] | [8] | [9] | [12] | [18] | [19]
inactive: all other assays above

CN(C)CCc1c[nH]c2cccc(O)c12
inactive: [1] | [2] | [3] | [7] | [8] | [12] | [13] | [14] | [18]

C[As+](C)(C)CC(=O)[O-]
not listed: [6]
inactive: all other assays above

COc1ccc(OC)c(C=O)c1
inactive: [1] | [2] | [3] | [5] | [7] | [14] | [15] | [16] | [17] | [18]

Source: PubChem BioAssay (Tox21)
